High-throughput results deposited in PubChem BioAssay by Sanford-Burnham Center for Chemical Genomics.
CYP2C19 inhib = blocks human cytochrome P450 2C19. hit rate 21% among 96,000. CYP2C19 Supersomes, luciferin-H EGE luminescence, 30 min. inhibition, % at 5 µM. AID 778;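 active means CYP2C19 inhibition above a set limit at 5 µM in the primary screen, cut at about 50% in these data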
CYP2C9 act = CYP2C9 (human) activation. P11712. recombinant CYP2C9, luciferin-H conversion, luminescence; hits give high values; factor 1 = untreated enzyme, 0 = blocked. activation factor at 5 µM. hit rate 1.4% among 96,000. AID 1024;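 active means activation factor of 2 or more for CYP2C9 at a 5 µM dose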
PLAP act = activates human placental alkaline phosphatase | activation fold at 20 µM | hit rate 1.2% among 96,000 | AID 696 | purified PLAP enzyme, luminescent substrate read-out; hits give high values | P05187; in the data active means activation fold above about 2
Target sequence (P05187 whole entry, looked up): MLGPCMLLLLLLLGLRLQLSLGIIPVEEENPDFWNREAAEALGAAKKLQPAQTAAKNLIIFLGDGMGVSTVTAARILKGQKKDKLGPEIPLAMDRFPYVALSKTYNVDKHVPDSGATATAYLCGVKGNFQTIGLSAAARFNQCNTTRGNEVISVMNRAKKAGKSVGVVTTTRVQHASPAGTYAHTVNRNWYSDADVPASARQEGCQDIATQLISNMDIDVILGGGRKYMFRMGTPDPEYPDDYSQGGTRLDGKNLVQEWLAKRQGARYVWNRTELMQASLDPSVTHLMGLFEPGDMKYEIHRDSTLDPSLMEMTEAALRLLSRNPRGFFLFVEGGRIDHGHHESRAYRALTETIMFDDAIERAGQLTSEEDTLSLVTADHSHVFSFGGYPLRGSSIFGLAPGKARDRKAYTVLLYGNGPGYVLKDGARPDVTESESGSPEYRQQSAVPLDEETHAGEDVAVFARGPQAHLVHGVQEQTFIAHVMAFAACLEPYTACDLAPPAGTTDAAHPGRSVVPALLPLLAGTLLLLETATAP
CYP2C9 inhib = human CYP2C9 inhibition; P11712; AID 777; hit rate 20% among 96,000; inhibition, % at 5 µM; CYP2C9 Supersomes, luciferin-H conversion, luminescence;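 active means blocking of liver enzyme CYP2C9 beyond about 50% at 5 µM, limit read from the data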
CYP2C19 act = activators of human cytochrome P450 2C19; P33261; recombinant CYP2C19, luciferin-H EGE luminescence; hits give high values; 0 = fully inhibited enzyme, 1 = untreated enzyme; activation factor at 5 µM; 96,000 tested, under 10 active;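 active means activation factor of at least 2 at 5 µM in the primary screen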
Large screens that a line does not name were inactive. Hits are enriched below; roughly 31% of the tested compounds scored in any of these assays.

O=C(Nc1ccncc1)c1cccc(F)c1	CYP2C19 inhib 56
CCOC(=O)c1ccccc1NC(=O)c1ccccc1SC	none
O=C(NCC1CC1)C1CCCN(S(=O)(=O)c2ccc(-n3cnnn3)cc2)C1 (stereo not drawn)	none
O=[N+]([O-])c1ccc(NCCNc2ccc(Cl)nn2)cc1	none
CC(C)(C)SCCNS(=O)(=O)c1ccc2ccccc2c1	CYP2C19 inhib 86, CYP2C9 act 2.7
Cc1csc(C2=C(O)CN(c3ccc4c(c3)OCCOCCOCCOCCO4)C2=N)n1	none
Cc1ccc(C(=O)Nc2nc(=O)n(C(=O)c3ccccc3C)s2)cc1	CYP2C9 inhib 82.3
CC(=O)NCCn1c(SCC(=O)c2ccc(Cl)cc2)nc2ccccc2c1=O	none
CSc1nsc(SCC(=O)Nc2ccc(C(C)=O)cc2)n1	CYP2C9 inhib 57.4
COC(=O)c1c(-c2cccs2)csc1NC(=O)CN1CCOCC1	CYP2C19 inhib 94, CYP2C9 inhib 96
Cc1cc(NC(=O)c2cc(Cl)ccc2Cl)no1	none
CCN(CC)S(=O)(=O)c1ccc(NCc2ccccc2)nc1	CYP2C19 inhib 64, CYP2C9 inhib 77
COc1cc(OC)cc(C(=O)NCC(=O)N2CCCCC2)c1	none
COc1ccc(S(=O)(=O)N(CC(=O)N2CCOCC2)Cc2ccccc2)cc1C	CYP2C19 inhib 72, PLAP act 2
CCOC(=O)N1CCC(NC(=O)C2CCN(S(=O)(=O)c3c(C)noc3C)CC2)CC1	none
COc1ccc(-n2cnnc2SCC(=O)c2ccc(S(=O)(=O)N3CCOCC3)cc2)cc1	none
CCOC(=O)c1[nH]c(C)c(C(=O)c2ccc(C)cc2)c1C	CYP2C19 inhib 63
COc1ccc(CN2CCn3ncc(C(=O)Nc4cc(C)cc(C)c4)c3C2=O)cc1	none
CC(=O)Nc1nc(SCCCc2ccccc2)n[nH]1	CYP2C19 inhib 80.4, PLAP act 2.4
CC1CCCCC1NC(=O)c1cn(C)c2ccc(S(=O)(=O)N3CCCC3)cc2c1=O (stereo not drawn)	none
O=C(NCCS(=O)CCNC(=O)C(F)(F)F)C(F)(F)F	none
Cn1c(SCC(=O)NCCc2ccccc2)nnc1-c1ccco1	none
COc1ccc(C(=O)Nc2cccc(-c3cnc4ccccc4n3)c2)cc1	none (no result: CYP2C19 inhib, CYP2C9 act, CYP2C9 inhib, CYP2C19 act)
COc1ccc(S(=O)(=O)Nc2ccc(C(F)(F)F)cc2)cc1OC	CYP2C19 inhib 98.7, CYP2C9 inhib 61.5
COc1ccc(OCc2nnc(SC3CCOC3=O)n2-c2ccccc2)cc1 (stereo not drawn)	CYP2C19 inhib 84.4
O=C(CCCN1C(=O)c2ccccc2C1=O)N1CCN(c2ccccn2)CC1	none
COc1cc(NS(=O)(=O)c2ccc(NC(=O)C34CC5CC(CC(C5)C3)C4)cc2)ncn1	none
CCOC(=O)NCC(C)(C)CNC(=O)OCC	none
CC(=O)Nc1ccc(NC(=O)C(C)OC(=O)CN(C)S(=O)(=O)c2ccc(Cl)cc2)cc1 (stereo not drawn)	CYP2C19 inhib 75, CYP2C9 inhib 60
O=S(=O)(c1ccc(Br)s1)N1CCCCC1	CYP2C19 inhib 73
C[C@H](N)c1nnc(SCC(=O)c2ccc(Cl)cc2)o1	PLAP act 2.9
COc1ccccc1S(=O)(=O)Cc1ccc(C(=O)NCc2cccs2)o1	none
CCOC(=O)c1sc2cc([N+](=O)[O-])cc(SCC(=O)OC)c2c1N	CYP2C19 inhib 60, CYP2C9 inhib 87
CCOc1ccc(C(=O)NCc2ccncc2)cc1OCC	none
CC(=O)Nc1cc(NC(C)=O)cc(C(=O)OCC(=O)N2CC(C)OC(C)C2)c1 (stereo not drawn)	none
Cc1c(Cl)cccc1NC(=O)CCN1CCCCC1	none
O=C(c1cc2ccccc2oc1=O)N(Cc1ccco1)C1CCS(=O)(=O)C1 (stereo not drawn)	none
CCOc1ccc2nc(SCC(=O)N3CCCc4ccccc43)sc2c1	none
CC(C)(C)c1ccc(C(=O)Nc2ccc(CC(=O)O)cc2)o1	none
O=C(Cn1nc(Cc2cccnc2)c2ccccc2c1=O)NCc1ccc(F)cc1	CYP2C19 inhib 58.3, CYP2C9 inhib 82.9
CC1CCCCC1NS(=O)(=O)c1ccc(-n2cnnn2)cc1 (stereo not drawn)	CYP2C19 inhib 88.2
COc1ccc(OC)c(N(CC(=O)NCc2ccccn2)S(C)(=O)=O)c1	none
O=S(=O)(c1ccc(S(=O)(=O)N2CCCN(Cc3ccccc3)C2)cc1)N1CCCCCC1	CYP2C19 inhib 72, CYP2C9 inhib 74
O=C1CN(C(=O)c2ccc(Br)o2)C(c2ccccc2)c2cc(Br)ccc2N1 (stereo not drawn)	CYP2C19 inhib 96.3, CYP2C9 inhib 100.3
O=C(/C=C/c1ccc(Cl)cc1)N1CCN(c2ccc(Cl)cc2[N+](=O)[O-])CC1	CYP2C19 inhib 54
CCn1c(Cc2ccc(OC)cc2)nnc1SCC(=O)N1CCN(c2ccccc2)CC1	none
Nn1c(CSc2ccccn2)nc2ccccc2c1=O	none
CN(Cc1ccccc1)C(=O)C1CCN(Cc2ccc(F)cc2)CC1	none
O=C(Nc1ccc(F)cc1)c1ccc(-n2ccnc2)nc1	CYP2C19 inhib 100, CYP2C9 inhib 96
COc1ccc(C(=O)NCC(=O)Nc2ccccc2)cc1OC	none
O=C(C1CC1)N1CCN(C(c2ccccc2)c2ccccc2)CC1	CYP2C19 inhib 93, CYP2C9 inhib 69
COc1ccc(Cn2nnnc2C(C(C)C)N2CCN(c3ccccc3OC)CC2)cc1 (stereo not drawn)	CYP2C19 inhib 92.2, CYP2C9 inhib 97.3
CCCCn1c(=O)c(-[n+]2ccccc2)c([O-])c2ccccc21	none
O=C(Cc1coc2ccc3ccccc3c12)N1CCc2ccccc21	none
c1ccc(-c2onc3cc4c(cc23)OCCO4)cc1	CYP2C19 inhib 50.1, CYP2C9 inhib 53.9
COCCN=C1Sc2nc3ccc(C)cc3cc2CN1Cc1ccco1	CYP2C19 inhib 58.8, PLAP act 2, CYP2C9 inhib 68.4
Cc1cccc(-n2nnnc2SCC(=O)c2cc(C)n(Cc3ccco3)c2C)c1	CYP2C9 act 2.6
CCOC(=O)C1CCCN(C(=S)Nc2ccc(C)cc2C)C1 (stereo not drawn)	CYP2C19 inhib 84
Nn1c(SCC(=O)Nc2ccc(F)cc2)nnc1-c1cccnc1	none
Cc1ccc(C)c2[nH]c(=O)c(CN(Cc3ccco3)C(=O)Nc3ccccc3)cc12	none
COc1ccc(S(=O)(=O)N2CC(C)N(S(=O)(=O)c3ccc(OC)cc3)CC2C)cc1 (stereo not drawn)	none
CC1CCCN(C(=O)CSc2cnc3ccccc3n2)C1 (stereo not drawn)	CYP2C19 inhib 50
Cn1c(=O)[nH]c(=O)c2c1nc(N1CCCC1)n2CC(O)COc1ccccc1 (stereo not drawn)	none
Cc1oc(/N=C/c2ccc(Cl)cc2)c(C#N)c1C	none
